According to PubChem BioAssay (NCATS):
Active and inactive are the calls of the source. Calls follow the shape of the dose curve; as a rule, active = well fitted activation curve with a large enough effect; inconclusive = small, poorly fitted or top-dose-only effect; inactive = flat fitted curve, though single readings scatter.

Test: Cellular Toxicity (caspase-3) N2a (AID 665);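 also: compound exposure lasted 16 h at 37 °C before readout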
Settings: N2a cells, luminescence, normalized: DMSO 0%, 10 µM staurosporine 100%; series mostly up to 92.2 µM; caspase-3 activation: at the top concentration
Excerpt: NIH Chemical Genomics Center [NCGC]
NIH Molecular Libraries Screening Centers Network [MLSCN]
National Institutes of Environmental Health Sciences [NIEHS]
National Toxicology Program [NTP]
We have developed a 1536-well cell-based assay for quantitative high throughput screening (qHTS) against a number of cell lines to determine in vitro caspase 3/7 activity of small molecules. This particular assay uses the N2a cell line which is derived from mouse neuroblastoma.
NCGC Assay Protocol Summary:
The Caspase-Glo 3/7 assay (Promega) is a homogeneous method to measure caspase-3 and caspase-7 activities in cultured cells. The quantitation of caspase 3/7 activity is based on the cleavage of a peptide-aminoluciferin substrate. After caspase cleaves the substrate the free aminoluciferin is liberated and serves as the substrate of luciferase, which generates the light. The luminescent signal is proportional to the amount of caspase 3/7 activity present.
Using the Caspase-Glo 3/7 assay, the amount of caspase 3/7 activity was measured in the N2a cells with complete culture medium following compound treatment for 16 hours. The assay was performed in opaque white 1536-well plates. In the screen, staurosporine and doxorubicin were used as positive controls. Library compounds were measured for their ability to cause the activation of caspase 3/7 in the cell line, as reflected by an increase in luminescence signal, in a concentration-dependent manner. Data were normalized to the controls for basal activity (DMSO only) and 100% stimulation (10 uM staurosporine). AC50 values were determined from concentration-response data modeled with the standard Hill equation.
qHTS protocol for caspase 3/7 assay in mouse N2a cell line
[Step] [Parameter] [Value] [Description]
1. Reagent; 5 uL; 1500 mouse N2a cells/well
2. Time; 5 hr; 37 °C incubation
4. Controls; 23 nL; doxorubicin 7 pM to 100 uM & staurosporine 1.4 pM to 20 uM
5. Time; 16 hr; 37 °C incubation
6. Reagent; 5 uL; Caspase-Glo 3/7 reagent
7. Time; 1 hr; Room Temperature
8. Detection; Luminescence; Viewlux plate reader
Keywords: caspase 3/7, apoptosis, mouse N2a cell line, luminescence, NTPHTS, NTPHTS_NCGC, NIEHS, EPA, DSSTox, MLSMR, MLSCN, NIH Roadmap, qHTS, NCGC

SMILES	caspase-3 activation	outcome
Nc1c2c(nc3ccccc13)CCCC2	-2.35% (inactive)	
O=c1c(-c2ccc(O)cc2)coc2cc(O)cc(O)c12	-15.2% (inactive)	
Cn1c(=O)c2[nH]cnc2n(C)c1=O	0.0463% (inactive)	
Cn1c(=O)c2c(ncn2C)n(C)c1=O	-0.355% (inactive)	
NS(=O)(=O)c1cc2c(cc1Cl)NCNS2(=O)=O	-0.785% (inactive)	
CCC1(c2ccccc2)C(=O)NCNC1=O	-2.33% (inactive)	
CC(C)NCC(O)c1ccc(O)c(O)c1 (centres undefined)	2.33% (inactive)	
Cc1ccc(-c2cc(C(F)(F)F)nn2-c2ccc(S(N)(=O)=O)cc2)cc1	1.09% (inactive)	
Cc1cn([C@H]2C=C[C@@H](CO)O2)c(=O)[nH]c1=O		inactive
COc1ccc2c(c1)c(CC(=O)O)c(C)n2C(=O)c1ccc(Cl)cc1	1.07% (inactive)	
O=c1[nH]cc(F)c(=O)[nH]1	-1.8% (inactive)	
Cc1cn([C@H]2C[C@H](N=[N+]=[N-])[C@@H](CO)O2)c(=O)[nH]c1=O	0.158% (inactive)	
COc1ccc(CCN(C)CCCC(C#N)(c2ccc(OC)c(OC)c2)C(C)C)cc1OC (centres undefined)	-1.58% (inactive)	
CC(C)C(=O)Nc1ccc([N+](=O)[O-])c(C(F)(F)F)c1	7.12% (inactive)	
COc1cc2c(c(OC)c1OC)-c1ccc(OC)c(=O)cc1[C@@H](NC(C)=O)CC2		inactive
Nc1ccn([C@H]2CC[C@@H](CO)O2)c(=O)n1	0.971% (inactive)	
N[C@@H](Cc1c[nH]c2ccc(O)cc12)C(=O)O	-0.27% (inactive)	
NCCS(=O)(=O)O	-0.586% (inactive)	
COc1ccc2[nH]cc(CCNC(C)=O)c2c1		inactive
